The list is not random: actives were taken first. Their share in the collection is about 19%.
TDP1 cell noCPT: qHTS for Inhibitors of human tyrosyl-DNA phosphodiesterase 1 (TDP1): qHTS in cells in absence of CPT. DT40 Tdp1-/- hTDP1 cells, no CPT, ATP luminescence, 48 h. hit rate 15% among 420,000. AID 686978, 2013. Potency, µM (highest dose often 46.2 µM), for inactives: top-dose activity change, negative = growth inhibition, actives largely listed as inhibitors; further: nearly all actives have a fitted effect of over 55% in size
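No-CPT arm: Tdp1-/-;hTDP1 DT40 cells (400/well) plus compounds, incubated ≥48 hr at 37 °C. Readout CellTiter-Glo luminescence.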
KB-V1 MDR tox: kills drug-selected multidrug resistant KB-V1 cells | KB-V1 MDR cells viability, CellTiter-Glo, 72 h | Potency, µM (titrated, usually from 46.1 µM), hits mostly cytotoxic | hit rate 3.4% among 400,000; further: nearly all actives have a fitted effect of over 60% in size
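Cytotoxicity toward P-gp-expressing KB-V1 cells was determined as loss of CellTiter-Glo luminescence after 72 h at 37 degrees C. Compounds were tested in quantitative HTS format across a concentration range, with curves fitted to normalized data.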
DT40 TDP1 CPT: DT40-hTDP1 cell growth loss with CPT. chicken DT40 Tdp1-/-;hTDP1 cells + 20 nM CPT, ATP luminescence, 48 h. Potency, µM (series often up to 46.2 µM), for inactives: at the top dose activity change, negative = growth inhibition, actives largely listed as inhibitors. hit rate 12% among 420,000; further: nearly all actives have a fitted effect of over 55% in size
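Chicken DT40 Tdp1-/- cells stably complemented with human TDP1 were seeded at 400 cells/well in medium containing 20 nM camptothecin, exposed to pin-transferred compounds, and grown at 37 °C for at least 48 hr. Viability was read as ATP luminescence.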
HT1080 IDH1KD tx: HT-1080 IDH1 knockdown cell toxicity (counter line). HT-1080 IDH1 knockdown viability, ATP luminescence, 48 h. Potency, µM (highest dose often 46.1 µM), for inactives: at the highest dose activity, negative = toxicity, most hits filed as cytotoxic. hit rate 2% among 360,000;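 further: 0% = DMSO wells and -100% = cell-free medium wells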
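CellTiter-Glo luminescence after 48 h compound exposure at 37 degrees C of IDH1-knockdown HT-1080 cells in 5% FBS RPMI. %Activity scaled between DMSO wells and cell-free media wells, with curves fitted and assigned curve classes.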
KB-3-1 cytotox: KB-3-1 parental cell cytotoxicity. KB-3-1 viability, CellTiter-Glo ATP luminescence, 72 h. Potency, µM (top dose mostly 46.1 µM), actives largely listed as cytotoxic. hit rate 1.4% among 400,000. AID 1347075; further: nearly all actives have a fitted effect of over 60% in size
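Cytotoxicity measured as CellTiter-Glo luminescence after 72 h at 37 C. Compound titrations were pinned onto drug-naive KB-3-1 parental adenocarcinoma cells grown in DMEM with 10% FBS, and normalized data fitted to concentration-response curves.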
HT1080NT lethal: kills 2HG-producing HT-1080-NT fibrosarcoma cells | HT-1080-NT fibrosarcoma viability, CellTiter-Glo ATP luminescence, 48 h | Potency, µM (titrated, usually from 46.1 µM), for inactives: at the highest dose activity, negative = less viability, most hits filed as cytotoxic | hit rate 1.6% among 360,000;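 further: NT is the 2HG producing partner of a matched IDH1 knockdown line; 0% = DMSO-treated cells and -100% = media-only wells without cells; nearly all actives have a fitted effect of over 55% in size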
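Compounds were tested in concentration-response format on HT-1080-NT cells for 48 hours at 37 degrees C. Cell viability came from CellTiter-Glo luminescence; curves were classified by r2, response magnitude and activity.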
Numbers without * were called inactive; i = inactive; ? = inconclusive; . = no result given; [ ] = remark or other dose. The call rests on the fitted dose curve; in most records, active means well fitted curve in the direction sought with a large enough effect; inconclusive means small, poorly fitted or top-dose-only effect, or another doubt; inactive means no such curve, though single readings can be large; an effect the other way counts as inactive or inconclusive. Unless noted, on the % scale 0 is the no-effect control and ±100 the full control effect; potency means the concentration at half of the fitted maximal effect.

SMILES	TDP1 cell noCPT	KB-V1 MDR tox	DT40 TDP1 CPT	HT1080 IDH1KD tx	KB-3-1 cytotox	HT1080NT lethal
CCOC(=O)c1c(CC(C)C)csc1NC(=O)COC(=O)c1cc(OC)c(OC)cc1[N+](=O)[O-]	5.8µM*	i	12µM*	9%	i	5%
Cc1ccc(-n2c(C)cc(/C=N/NC(N)=S)c2C)cc1	3.7µM*	i	3.7µM*	-1%	i	-5%
Cc1cc(C(=O)N2CCN(c3cccc(Cl)c3)CC2)c(C)o1	16µM*	i	18µM*	16µM*	23µM*	?
CC(CNC(=O)C1CCN(C(=O)c2cc3sccc3n2C)CC1)c1ccccc1 (centres undefined)	?	i	?	.	i	.
Cc1cc(C)c(/C=C/c2onc(C)c2S(=O)(=O)N2CCC(C(=O)NCc3ccccc3Cl)CC2)c(C)c1	?	.	-27%	.	.	.
O=C(CCOc1ccccc1)NO	11µM*	.	10µM*	-2%	.	-1%
COc1ccccc1N1CCN(S(=O)(=O)CCNC(=O)c2ccccc2Br)CC1	-28%	i	-26%	-2%	i	-2%
CC1(C)CC(=O)C=C(c2cccc3c2sc2ccccc23)C1	?	i	-16%	0%	i	9%
O=C(NNC(=O)c1ccccc1O)c1ccc(Cl)c(S(=O)(=O)N2CCc3ccccc32)c1	21µM*	?	21µM*	?	?	?
C(=N\N1CCN(C2c3ccccc3-c3ccccc32)CC1)/c1ccccn1	16µM*	18µM*	21µM*	-1%	?	-1%
COC(=O)[C@@]12C[C@@H](CC(=O)NCc3cccs3)C(=O)N(CCc3ccc(OC)c(OC)c3)C1=CCC(C)(C)C2	?	?	21µM*	-16%	i	-16%
CN(C(=O)CSc1nc2ccccc2n1CC(=O)N(C)C1CCCCC1)c1ccc(F)cc1	29µM*	i	?	.	i	.
CC(CN1CCc2nnc(CNC(=O)c3cccc(F)c3)n2CC1)c1ccccc1 (centres undefined)	?	.	-3%[9.04 µM]	.	.	.
OC[C@@H]1CN(Cc2cccc3ccccc23)C[C@H](n2cnc3c(NCc4ccco4)ncnc32)O1	21µM*	?	21µM*	?	i	?
O=[N+]([O-])c1ccc(N2CCCCC2)nc1N1CCCCC1	21µM*	i	?	?	i	13%
COc1ccc(OC)c(C(C(=O)NCc2ccco2)N(C(=O)Cn2nnc3ccccc32)C2CC2)c1 (centres undefined)	16µM*	6.5µM*	13µM*	3%	i	-7%
COc1ccc(OC)c(-c2cc(C3CCN(c4cc(Cl)nc(N)n4)CC3)[nH]n2)c1	21µM*	3.3µM*	13µM*	?	7.3µM*	-11%
O=C(CN1CCCCCCC1)Nc1ccc(Cl)cc1Cl	?	i	-6%	-9%	i	-5%
Cn1c2ccccc2c2cc(C(=O)NNC(=O)CCl)sc21	9.2µM*	?	3.7µM*	21µM*	?	?
CCc1nc2c(OCCC3CCCCC3)cccn2c1N(C=O)Cc1ccc(OC)cc1	?	?	?	?	i	?
COc1ccc(CN2CCOc3ccc(C(O)c4cccnc4)cc3C2)c(F)c1 (centres undefined)	?	.	1%[9.04 µM]	.	.	.
COc1ccc(S(=O)(=O)N(CC(=O)N2CCN(c3ccccc3)CC2)c2ccccc2)cc1	?	?	-29%	0%	i	-1%
O=C(CN1CCCC1)Nc1ccc(OCc2ccccc2)cc1	?	i	-15%	-7%	i	-4%
COCCCNC(=O)C[C@H]1C[C@H](C(=O)N(C(C)C)C(C)C)[C@@]2(C)c3[nH]c4cc(CCC(=O)N(C)C)ccc4c3CCN2C1=O	1%	?	0%	14%	i	16%

Compound activity from PubChem.
